Laboratory results from PubChem BioAssay (NCATS).
Records with an inconclusive call do not appear. Calls of active or inactive are those of the source. Calls come from the whole dose curve; as a rule, active = well fitted curve in the direction sought with a large enough effect; inconclusive = small, poorly fitted or top-dose-only effect, or another doubt; inactive = no such curve, though single readings can be large; an effect the other way counts as inactive or inconclusive.

Assays:
[1] = Cellular Toxicity (caspase-3) Mesangial (AID 660); settings: mesangial cells, normalized: DMSO 0%, 100 µM tamoxifen 100%; at 91.7 µM (top of the series);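 note: combined caspase 3 and 7 activity read by Caspase-Glo luminescence; cells exposed to compound for 16 h before the caspase read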
How it was run: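 Seed cells derived from normal human renal glomeruli, incubate 5 h, add compounds across concentrations and incubate 16 h at 37 °C. Caspase 3/7 activation is then quantified by luciferase light, with AC50 derived by Hill modeling.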

[2] = Cellular Toxicity (caspase-3) SK-N-SH (AID 661);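 note: 0% = DMSO basal and 100% = 10 µM staurosporine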
How it was run: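 Cells were seeded and incubated 5 hr at 37 °C, dosed with compound over a concentration range for 16 hr, then given Caspase-Glo 3/7 reagent for 1 hr at room temperature before luminescence reading.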

[3] = Cellular Toxicity (caspase-3) H-4-II-E (AID 663); settings: H-4-II-E rat hepatoma, scaled: DMSO 0%, 100 µM tamoxifen 100%; at 92.2 µM (top of the series);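 note: cells exposed to compound for 16 hr before readout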
How it was run: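 H-4-II-E rat hepatoma, 1500 cells/well, 5 hr settle at 37 °C; compound 16 hr, 37 °C, complete medium; Caspase-Glo 3/7, 20 min RT; luminescence. DMSO = 0%, 100 uM tamoxifen = 100%; Hill-equation AC50.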

[4] = Cellular Toxicity (caspase-3) Hek293 (AID 664); settings: HEK293 caspase-3 activation, DMSO = 0%, 100 µM tamoxifen = 100%; at 92.2 µM (top of the series);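 note: cells exposed to compound for 16 h at 37 °C before readout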
How it was run: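 qHTS, HEK293 (human embryonic kidney), 16 h cpd exposure in complete medium. Caspase-3/7 activation = luminescence increase; normalized to DMSO/100 uM tamoxifen; Hill-fit AC50.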

[5] = Cellular Toxicity (caspase-3) N2a (AID 665);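 note: compound exposure lasted 16 h at 37 °C before readout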
How it was run: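 Caspase-3/7 activation, measured as increased luminescence from aminoluciferin release, is quantified in mouse N2a cells exposed to compounds for 16 h. Values are normalized to DMSO and 10 uM staurosporine, with AC50 derived by Hill modelling.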

[6] = Cellular Toxicity (caspase-3) NIH 3T3 (AID 666);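 note: caspase signal read after 16 h compound exposure; 0% = DMSO basal and 100% = 100 µM tamoxifen stimulation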
How it was run: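 Cells were plated at 1000 per well and incubated 5 hr at 37°C, then compound was added for 16 hr. Caspase-Glo 3/7 reagent followed for 20 min at room temperature before luminescence was read.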

[7] = Cellular Toxicity (caspase-3) Renal Proximal Tubule (AID 667); settings: Potency: caspase-3 activation;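 note: cells exposed to compound for 16 hours at 37 °C before detection; 0% = DMSO basal and 100% = 10 µM staurosporine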
How it was run: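 Caspase 3/7 activation measured by luminescent aminoluciferin release in primary rat proximal tubule cells after 16 hr compound exposure at 37 °C. AC50 from Hill-fitted concentration-response, scaled between DMSO and 10 uM staurosporine.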

[8] = molecular target: Cytochrome P450 3A4 (Homo sapiens) (UniProt P08684); test: qHTS Assay for Inhibitors and Substrates of Cytochrome P450 3A4 (AID 884); note: % is set by controls: 0 for no effect and ±100 for the full control effect; nearly all actives have a fitted effect of over 50% in size
How it was run: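 Luminescent readout of luciferin produced by CYP3A4 (20 nM) dealkylation of Luciferin-PPXE, 25 uM (its KM). NADPH-driven reaction ran 60 min at RT after 10 min compound preincubation; data scaled to 57 uM ketoconazole as 100% inhibition.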

[9] = Cell Viability - LYMP2-001 (AID 921);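 note: 0% = DMSO only and full inhibition = tetraoctylammonium bromide control wells; nearly all actives have a fitted effect of over 70% in size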
How it was run: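 Cellular ATP loss read by luciferase luminescence after 24 h compound exposure at 37 C in complete medium. LYMP2-001 lymphoblastoid cells, 2500/well; qHTS concentration-response data fitted with Hill equation for AC50.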

[10] = MultiTox-Fluor Cytotoxicity Assay - LYMP1-001 - Dead Cells (AID 946);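 note: 0% = DMSO and 100% = tetraoctylammonium bromide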
How it was run: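 LYMP1-001 lymphoblastoid cells (2500/well) treated 16 h at 37 C. Dead-cell protease cleavage of bis-AAF-R110 read at Ex/Em 485/520. Normalized to DMSO and 15 uM tetraoctylammonium bromide; AC50 from Hill fits.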

[11] = MultiTox-Fluor Cytotoxicity Assay - LYMP1-001 - Live Cells (AID 947);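 note: 0% = DMSO only and full inhibition = tetraoctylammonium bromide control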
[12] = Cell Viability - LYMP1-002 - Assay at 16 hr (AID 948);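 note: 0% = DMSO alone and full effect = 92 µM tetraoctylammonium bromide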
How it was run: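 ATP luminescence (CellTiter-Glo) was measured after 16 hr compound exposure at 37 C of 2500 lymphoblastoid LYMP1-002 cells per well. Concentration-response curves were fitted with the Hill equation to give AC50.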

[13] = MultiTox-Fluor Cytotoxicity Assay - LYMP1-002 - Live Cells (AID 955); note: % is set by controls: 0 for no effect and ±100 for the full control effect
How it was run: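 Cells were seeded at 2500 per well and incubated 5 hr. Compounds were then added for 16 hr at 37 C, followed by MultiTox-Fluor reagent for 60 min at room temperature and fluorescence reading of viable-cell protease signal.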

[14] = MultiTox-Fluor Cytotoxicity Assay - LYMP1-002 - Dead Cells (AID 960);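 note: 0% = DMSO and 100% = tetraoctylammonium bromide; nearly all actives have a fitted effect of over 60% in size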
How it was run: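 Cells were plated, rested 5 hr, then treated with compound dilution series for 16 hr at 37 C. After adding substrate reagent and 60 min at room temperature, dead-cell protease fluorescence gave concentration-response curves fitted by the Hill equation.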

[15] = MultiTox-Fluor Cytotoxicity Assay - LYMP1-003 - Dead Cells (AID 961);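 note: 0% = DMSO and 100% = tetraoctylammonium bromide; nearly all actives have a fitted effect of over 70% in size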
How it was run: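 LYMP1-003 human lymphoblastoid cells (2500/well) exposed to compound 16 h at 37 C in complete medium; dead-cell protease read with bis-AAF-R110 fluorescence (Ex/Em 485/520) after 60 min at room temperature. Normalized to DMSO and 15 uM tetraoctylammonium bromide; AC50 from Hill fit.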

[16] = MultiTox-Fluor Cytotoxicity Assay - LYMP1-003 - Live Cells (AID 962);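 note: 0% = DMSO only and full loss = 92 µM tetraoctylammonium bromide; cytotoxic hits lower the live-cell protease signal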
How it was run: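 Acute cytotoxicity is scored as a drop in live-cell protease activity in human lymphoblastoid LYMP1-003 cells after 16 hr compound exposure at 37 C. AC50 values come from Hill-equation modelling of concentration-response data.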

[17] = Cell Viability - LYMP1-003 - Assay at 24 hr (AID 963);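 note: plate controls were DMSO only for no effect and tetraoctylammonium bromide positive control for full effect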
How it was run: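 Cytotoxicity is scored as a concentration-dependent fall in ATP-linked luciferase signal in human lymphoblastoid LYMP1-003 cells treated 24 hr at 37 C in complete culture medium.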

[18] = Cell Viability - LYMP2-003 (AID 965);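 note: cells exposed to compounds for 24 h before reading; 0% = DMSO only and full effect = 92 µM tetraoctylammonium bromide; nearly all actives have a fitted effect of over 50% in size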
How it was run: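 CellTiter-Glo luminescence quantified ATP loss after 24 h compound treatment of LYMP2-003 lymphoblastoid cells at 37 C. Titration series were fitted with the standard Hill equation to give AC50.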

[19] = Cell Viability - LYMP1-003 - Assay at 40 hr (AID 964); note: % is set by controls: 0 for no effect and ±100 for the full control effect; nearly all actives have a fitted effect of over 60% in size
How it was run: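 Luminescent ATP signal (CellTiter-Glo) served as the viability read-out after 40 hr compound treatment of human lymphoblastoid LYMP1-003 cells at 37 C. Decreases in ATP were fitted with the Hill equation to give AC50.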

Sequence of Cytochrome P450 3A4 (Homo sapiens) (P08684 whole entry, looked up): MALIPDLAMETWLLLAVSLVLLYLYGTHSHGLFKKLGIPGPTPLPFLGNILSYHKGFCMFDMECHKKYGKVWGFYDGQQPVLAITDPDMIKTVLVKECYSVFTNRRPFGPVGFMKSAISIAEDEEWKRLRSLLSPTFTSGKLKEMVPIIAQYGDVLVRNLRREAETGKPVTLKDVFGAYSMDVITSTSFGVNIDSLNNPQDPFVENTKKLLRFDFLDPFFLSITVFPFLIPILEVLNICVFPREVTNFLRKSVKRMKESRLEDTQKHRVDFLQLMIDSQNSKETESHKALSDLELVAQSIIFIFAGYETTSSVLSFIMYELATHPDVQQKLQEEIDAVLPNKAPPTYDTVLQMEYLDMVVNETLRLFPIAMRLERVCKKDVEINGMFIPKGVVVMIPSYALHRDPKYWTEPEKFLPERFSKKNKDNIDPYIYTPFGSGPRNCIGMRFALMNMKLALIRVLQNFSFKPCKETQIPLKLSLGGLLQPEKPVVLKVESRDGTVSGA

NS(=O)(=O)O
inactive: caspase-3 activation [1] 1.36% | outcome [2] | caspase-3 activation [3] 1.83% | caspase-3 activation [4] 1.35% | outcome [5] | outcome [6] | Potency [7] | Potency [8] | Potency [9] | outcome [10] | outcome [11] | outcome [12] | outcome [13] | outcome [14] | Potency [15] | Potency [16] | Potency [17] | Potency [18]

CCCCN(CCO)CCCC
inactive: caspase-3 activation [1] 0.749% | outcome [2] | caspase-3 activation [3] -0.761% | caspase-3 activation [4] -0.886% | outcome [5] | outcome [6] | Potency [7] | Potency [8] | Potency [9] | outcome [10] | outcome [11] | outcome [12] | outcome [13] | outcome [14] | Potency [15] | Potency [16] | Potency [17] | Potency [19] | Potency [18]

O=C(O)c1cc(Cl)cc(Cl)c1
inactive: caspase-3 activation [1] -0.386% | outcome [2] | caspase-3 activation [3] -0.143% | caspase-3 activation [4] 1.27% | outcome [5] | outcome [6] | Potency [7] | Potency [8] | Potency [9] | outcome [10] | outcome [11] | outcome [12] | outcome [13] | outcome [14] | Potency [15] | Potency [17] | Potency [19] | Potency [18]

CNC(=O)N(c1ccccc1)c1ccccc1
inactive: caspase-3 activation [1] 0.477% | outcome [2] | caspase-3 activation [3] 1.51% | caspase-3 activation [4] 0.502% | outcome [5] | outcome [6] | Potency [7] | Potency [8] | Potency [9] | outcome [10] | outcome [11] | outcome [12] | outcome [13] | outcome [14] | Potency [15] | Potency [16] | Potency [17] | Potency [19] | Potency [18]

Cc1cccc(C)c1
inactive: caspase-3 activation [1] -0.476% | outcome [2] | caspase-3 activation [3] 0.714% | caspase-3 activation [4] 2.59% | outcome [5] | outcome [6] | Potency [7] | Potency [8] | Potency [9] | outcome [10] | outcome [11] | outcome [12] | outcome [13] | outcome [14] | Potency [15] | Potency [16] | Potency [17] | Potency [19] | Potency [18]

O=C(Cl)c1cccc([N+](=O)[O-])c1
inactive: caspase-3 activation [1] -1.19% | outcome [2] | caspase-3 activation [3] 3.32% | caspase-3 activation [4] 0.786% | outcome [5] | outcome [6] | Potency [7] | Potency [8] | Potency [9] | outcome [10] | outcome [11] | outcome [12] | outcome [13] | outcome [14] | Potency [15] | Potency [16] | Potency [17] | Potency [18]

Cc1ccc(C)o1
inactive: caspase-3 activation [1] -0.182% | outcome [2] | caspase-3 activation [3] -0.53% | caspase-3 activation [4] 0.32% | outcome [5] | outcome [6] | Potency [7] | Potency [8] | Potency [9] | outcome [10] | outcome [11] | outcome [12] | outcome [13] | outcome [14] | Potency [15] | Potency [16] | Potency [17] | Potency [19] | Potency [18]

CC(C)C(C)C
inactive: caspase-3 activation [1] 0.762% | outcome [2] | caspase-3 activation [3] -0.199% | caspase-3 activation [4] -1.39% | outcome [5] | outcome [6] | Potency [7] | Potency [8] | Potency [9] | outcome [10] | outcome [11] | outcome [12] | outcome [13] | outcome [14] | Potency [15] | Potency [16] | Potency [17] | Potency [18]

Clc1ccccn1
inactive: caspase-3 activation [1] 0.0313% | outcome [2] | caspase-3 activation [3] -0.264% | caspase-3 activation [4] 0.154% | outcome [5] | outcome [6] | Potency [7] | Potency [8] | Potency [9] | outcome [10] | outcome [11] | outcome [12] | outcome [13] | outcome [14] | Potency [15] | Potency [17] | Potency [19] | Potency [18]

c1ccc(Oc2ccccc2)cc1
inactive: caspase-3 activation [1] 0.858% | outcome [2] | caspase-3 activation [3] 0.181% | caspase-3 activation [4] -1.47% | outcome [5] | outcome [6] | Potency [7] | Potency [8] | Potency [9] | outcome [10] | outcome [11] | outcome [12] | outcome [13] | Potency [15] | Potency [16] | Potency [17] | Potency [19]

CC(=O)OCCC(C)C
inactive: caspase-3 activation [1] 0.804% | outcome [2] | caspase-3 activation [3] -0.942% | caspase-3 activation [4] -0.0363% | outcome [5] | outcome [6] | Potency [7] | Potency [8] | Potency [9] | outcome [10] | outcome [11] | outcome [12] | outcome [13] | outcome [14] | Potency [15] | Potency [16] | Potency [17] | Potency [19] | Potency [18]

Nc1cccc(O)c1
inactive: caspase-3 activation [1] 0.168% | outcome [2] | caspase-3 activation [3] -0.484% | caspase-3 activation [4] 1.1% | outcome [5] | outcome [6] | Potency [7] | Potency [8] | Potency [9] | outcome [10] | outcome [11] | outcome [12] | outcome [13] | outcome [14] | Potency [15] | Potency [16] | Potency [17] | Potency [19] | Potency [18]

Cc1ccccc1C(=O)O
inactive: caspase-3 activation [1] -0.934% | outcome [2] | caspase-3 activation [3] -0.229% | caspase-3 activation [4] -3.25% | outcome [5] | outcome [6] | Potency [7] | Potency [8] | Potency [9] | outcome [10] | outcome [11] | outcome [12] | outcome [13] | outcome [14] | Potency [15] | Potency [17] | Potency [19] | Potency [18]
